The values that follow come from PubChem BioAssay (EPA / NIEHS).

A short description of test [1]: ATG_CRE_CIS: Attagene CIS-FACTORIAL HepG2 Assay for human cAMP Responsive Element (CRE) binding protein 3 (AID 2282926). The settings on record: HepG2 CRE cis-reporter, Attagene multiplexed mRNA; actives raise or lower the signal. The method in brief:
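Capillary electrophoresis of 6-FAM-labelled, HpaI-digested PCR products quantified reporter transcripts. These came from HepG2 transiently transfected with cis-element reporters and exposed to test chemicals for 24 hours, with DMSO defining baseline activity.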

Test [2] can be described thus: ATG_CMV_CIS: Attagene CIS-FACTORIAL HepG2 Assay for human CMV (Internal Marker) (AID 2282928).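 Further: endpoint acts as a background internal control marker rather than a target.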 The settings on record: HepG2 CMV promoter reporter, transcription factor profiling; actives raise or lower the signal. The method in brief:
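Fluorescence intensity of RT-PCR-derived reporter fragments, resolved by capillary electrophoresis, gives the signal. HepG2 liver cells bearing transfected cis-element reporters were treated 24 h; activity in either direction was fit relative to DMSO-treated controls.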

A short description of test [3]: APR_HepG2_MitoticArrest_72hr: Apredica 72-hour HepG2 Assay for Mitotic Arrest (AID 2282918). To be noted: high-content imaging, actives raise or lower the signal. The method in brief:
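HepG2 cells were exposed for 72 hr to compound at 0.39–200 uM (10 concentrations, duplicate) in 0.5% v/v DMSO, fixed in 3.7% formaldehyde, immunostained for phospho-histone H3 with Hoechst 33342 and imaged by high-content fluorescence; bidirectional fits versus DMSO.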

Test [4] can be described thus: APR_HepG2_StressKinase_72hr: Apredica 72-hour HepG2 Assay for Stress Kinase (AID 2282921). To be noted: HepG2 stress kinase (phospho-c-Jun) imaging, actives raise or lower the signal. The method in brief: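 After a 72 h compound treatment spanning 0.39 to 200 uM, formaldehyde-fixed cells are labelled for phosphorylated c-Jun and nuclei, imaged by automated fluorescence microscopy, and activity is fitted in both directions relative to DMSO controls.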

Test [5] in a line: APR_HepG2_StressKinase_24hr: Apredica 24-hour HepG2 Assay for Stress Kinase (AID 2282922). The settings on record: HepG2 stress kinase (phospho-c-Jun) imaging, actives raise or lower the signal. The method in brief: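 High-content imaging of phospho-c-Jun immunofluorescence in fixed, permeabilized HepG2 cells after 24 h dosing. Ten concentrations, 0.39 to 200 uM, run in duplicate at 0.5% v/v DMSO; gain or loss of signal versus DMSO.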

Test [6] in a line: APR_HepG2_p53Act_72hr: Apredica 72-hour HepG2 Assay for p53 Activation (AID 2282923).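 Further: average cellular p53 protein immunofluorescence intensity in HepG2 cells.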 The settings on record: high-content imaging, actives raise or lower the signal. The protocol:
APR_HepG2_72hr is a cell-based, multiplexed-readout assay that uses HepG2, a human liver cell line, with measurements taken at 72 hours after chemical dosing in a 384-well plate.APR_HepG2_p53Act_72hr is one of 10 assay component(s) measured or calculated from the APR_HepG2_72hr assay. It is designed to make measurements of dna content, a form of viability reporter, as detected with fluorescence intensity signals by HCS Fluorescent Imaging technology.Data from the assay component APR_HepG2_p53Act_72hr was analyzed into 1 assay endpoint. This assay endpoint, APR_HepG2_p53Act_72hr, was analyzed with bidirectional fitting relative to DMSO as the negative control and baseline of activity. Using a type of viability reporter, measures of protein for gain or loss-of-signal activity can be used to understand the signaling at the pathway-level as they relate to the gene TP53. Furthermore, this assay endpoint can be referred to as a primary readout, because this assay has produced multiple assay endpoints where this one serves a signaling function. To generalize the intended target to other relatable targets, this assay endpoint is annotated to the dna binding intended target family, where the subfamily is tumor suppressor.
Cells were treated with dimethyl sulfoxide (DMSO) as a solvent control at a final concentration of 0.5% v/v or with compounds in DMSO with a resulting final DMSO concentration of 0.5% v/v. Compound treatment was done at concentrations of 0.39, 0.78, 1.56, 3.12, 6.24, 12.5, 25, 50, 100, and 200 uM in duplicate on each plate. Cells were treated with compounds for 1, 24, or 72 hr. Carbonyl […] m-chloro-phenylhydrazone (CCCP) and taxol were used as positive controls for mitochondrial function and cytoskeletal stability, respectively; DMSO served as the negative control for this experiment. Cells were fixed by the direct addition of 50 uL formaldehyde in Hank's Balanced Salt Solution (HBSS) to a final concentration of 3.7%. After incubation in the fixation medium for 30 min at room temperature (293-298 K), cells were rinsed twice with HBSS and treated with cell permeabilization buffer (16 uL of 0.5% Triton X-100) for 10 min at room temperature (293-298 K) before labeling. For mitochondrial membrane potential and mitochondrial measurements, pre-fixed cells were incubated with 50 uL of MitoTracker Red CMXRos (Invitrogen) at a concentration of 250 nM for 30 min before fixation. In the remaining cases, post-fixed cells were labeled by incubation with a multiplexed mixture of primary antibodies in HBSS for 60 min at room temperature (293-298 K) to detect immunoreactivity of c-Jun (1:500), phospho-histone H3 (1:100), phospho-histone H2A.x (1:200), p53 (1:400), alpha-tubulin (1:200) and Hoechst 33342 (2 ug/mL). […]

The nature of test [7]: APR_HepG2_MitoMass_72hr: Apredica 72-hour HepG2 Assay for Mitochondrial Mass (AID 2282924).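 Further: MitoTracker Red CMXRos stain intensity per cell imaged as mitochondrial mass.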 The settings on record: high-content imaging, actives raise or lower the signal. The method in brief: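 Readout is imaged MitoTracker Red (250 nM, 30 min, pre-fixation) signal, fitted bidirectionally against DMSO baseline. Human HepG2 liver cells received compound 0.39–200 uM in duplicate for 72 hr, final DMSO 0.5%.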

Test [8] has as its target CCAAT/enhancer-binding protein beta (Homo sapiens) (UniProt P17676). The test is described as follows: ATG_C_EBP_CIS: Attagene CIS-FACTORIAL HepG2 Assay for human CCAAT/Enhancer Binding Protein (C/EBP) beta (AID 2282927). To be noted: HepG2 Attagene cis-factorial transcription factor reporter; actives raise or lower the signal. The method in brief:
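Endogenous C/EBPb-driven reporter transcripts measured in transfected human HepG2 cells at 24 h via RT-PCR and capillary electrophoresis of labelled fragments. Activity fitted in both directions relative to DMSO baseline.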

A short description of test [9]: APR_HepG2_MicrotubuleCSK_72hr: Apredica 72-hour HepG2 Assay for Microtubule CSK Stabilty (AID 2282919). To be noted: HepG2 microtubule cytoskeleton, high-content imaging, actives raise or lower the signal. The method in brief: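 High-content imaging of alpha-tubulin staining in fixed HepG2 cells after 72 hr treatment with ten concentrations from 0.39 to 200 uM (0.5% DMSO). Fitting was bidirectional against DMSO; taxol served as positive control.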

Test [10] can be described thus: APR_HepG2_NuclearSize_72hr: Apredica 72-hour HepG2 Assay for Nuclear Size (AID 2282925). To be noted: high-content imaging, actives raise or lower the signal. The method in brief:
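Nuclear size was read by high-content imaging of Hoechst 33342 stain after formaldehyde fixation. Compounds ran 72 h on HepG2 at 0.39 to 200 uM, with final DMSO 0.5% v/v. Curves fitted both directions relative to DMSO control.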

Where “and” joins values, the source holds several entries; their conditions need not be identical. Equal values may be shown once. Where a structure was tested more than once in an assay, its records may differ in their call. Calls of active or inactive are those of the source. How the source made its calls: active means hit-call score of the fitted dose curve at least 0.9, where 1 is the maximum; inactive means score below 0.9.

CCAAT/enhancer-binding protein beta (Homo sapiens), sequence (P17676 whole entry, looked up, the tested form may be a part): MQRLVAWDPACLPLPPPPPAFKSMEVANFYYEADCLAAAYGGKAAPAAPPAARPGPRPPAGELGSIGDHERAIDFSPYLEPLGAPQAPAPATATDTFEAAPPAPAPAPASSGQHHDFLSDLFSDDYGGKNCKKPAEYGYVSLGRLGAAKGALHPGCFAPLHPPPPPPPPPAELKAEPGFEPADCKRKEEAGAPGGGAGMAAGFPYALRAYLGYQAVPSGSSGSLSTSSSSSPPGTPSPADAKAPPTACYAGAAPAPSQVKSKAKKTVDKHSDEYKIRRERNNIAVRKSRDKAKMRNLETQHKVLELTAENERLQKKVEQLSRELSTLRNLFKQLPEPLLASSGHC

Broadly, the AC50 is the midpoint of the concentration-response curve, whichever way the signal moves. For `O=C(NO)c1ccccc1`, the AC50 in [1] is 8.57 µM (active); in test [2], 37.2 µM (active) [middle of 4 runs]. Moreover, the call in test [1] was inactive.
Regarding `CCCCc1oc2ccccc2c1C(=O)c1cc(I)c(OCCN(CC)CC)c(I)c1`, the AC50 was 8.51 µM (active) in [3]; 58.2 µM (active) in test [5]; 75.5 µM (active) in test [6]; 52.6 µM (active) in [7]; 20.9 µM (active) in test [1]; 95 µM (active) in [8]. Also, the concentration at half-maximal activity (AC50) in test [2] was 20 µM (active). In [4], the result was inactive.
Turning to `CC(=O)Nc1ccc(O)cc1`, the outcome in [3], in [4], in test [5], in test [7], in test [1] and in test [2] was inactive.
Turning to `CCCCCCCCCCCC[N+](C)(C)Cc1ccccc1`, in test [1], the AC50 is 19.5 µM (active) and the call was inactive. In [8], the AC50 was 18 µM (active) and the outcome was inactive.
Take `NC(=NCCCCCCN=C(N)/N=C(\N)Nc1ccc(Cl)cc1)/N=C(\N)Nc1ccc(Cl)cc1`: the AC50 in test [1] is 24 µM (active); in [8], 24.6 µM (active); in test [2] it was 163 µM (active) and 166 µM (active). Besides, the compound was called inactive in test [1], in test [8] and in test [2].
For `CN(C)CCOC(c1ccccc1)c1ccccc1`, the AC50 in test [3] was 111 µM (active). For the same compound, the compound was called inactive in test [4], in test [5], in [7], in [1], in [8] and in test [2].
In the case of `CCCCC=O`, the result in test [3], in test [9], in test [4], in [5], in [7] and in test [10] was inactive. Moreover, the call in test [1], in test [8] and in test [2] was inactive.
For `C=C(c1ccc(C(=O)O)cc1)c1cc2c(cc1C)C(C)(C)CCC2(C)C`, the results for the AC50 in [1], in [8] and in test [2] were 31.9 µM (active), 0.0309 µM (active) and 4.89 µM (active), respectively. Besides, the result in [1], in test [8] and in test [2] was inactive.
`Cc1[nH]nc2c1N=C(c1ccccc1Cl)c1cc([N+](=O)[O-])ccc1N2`: the AC50 in test [3] was 28.8 µM (active); in [4] it was 11.7 µM (active); in [5], 19.8 µM (active); in [7], 0.248 µM (active); in test [10], 0.325 µM (active); in test [2], 1.58 µM (active). The outcome in test [9] and in test [1] was inactive.
As to `FC(F)(F)N1C(F)(F)C(F)(F)OC(F)(F)C1(F)F`, the outcome in test [1] and in test [8] was inactive.
Regarding `C=CCOCC(CO)(CO)CO`, the compound was classed as inactive in test [1].
The same measure, in the same setting: to `C=COC(=O)C(C)(C)CCCCCC` belongs “inactive”; to `CCCCCCC(C)(C)C(=O)O`, “inactive”.
For `CCCCCCCCCCCCCCC`, the outcome in test [3], in test [9], in [4], in [5], in [7] and in test [10] was inactive. For the same compound, the call in [1] and in test [8] was inactive.
